Unmarked numbers belong to inactive results. How the calls were made is not given here.
Molecular target: Pantothenate synthetase (Mycobacterium tuberculosis (strain ATCC 25618 / H37Rv)) (UniProt P9WIL5)
Assay: Coupled enzyme confirmation of inhibitors against recombinant Mtb PanC (AID 375);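 further: 0% = full reaction with vehicle and 100% = no enzyme background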
Conditions: coupled enzyme assay; at 10 µM, stronger effect = higher value

Chain of Pantothenate synthetase (Mycobacterium tuberculosis (strain ATCC 25618 / H37Rv)) (P9WIL5 whole entry, looked up): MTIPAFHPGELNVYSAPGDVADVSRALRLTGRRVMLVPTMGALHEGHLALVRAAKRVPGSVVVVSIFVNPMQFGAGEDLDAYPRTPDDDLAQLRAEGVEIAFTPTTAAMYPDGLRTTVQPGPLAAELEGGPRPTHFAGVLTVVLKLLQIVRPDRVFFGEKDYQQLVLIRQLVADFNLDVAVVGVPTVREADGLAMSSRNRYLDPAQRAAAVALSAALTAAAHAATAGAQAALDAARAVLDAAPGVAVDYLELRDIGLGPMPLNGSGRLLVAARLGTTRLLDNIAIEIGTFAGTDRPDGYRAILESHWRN

Row | Structure (SMILES) | inhibition [%]
1 | CCN(CC)CCNC(=O)C1CCN(S(=O)(=O)N2CCCCC2)CC1 | 0
2 | CC(C)N(C(=O)N1CCC(c2nc(-c3ccncc3)no2)CC1)C(C)C | 0
3 | O=C1CCc2cc(S(=O)(=O)N3CCC(C(=O)Nc4nccs4)CC3)ccc2N1 | 4
4 | Cc1ccc2[nH]c3c(c2c1)CN(C(=O)CN1CCN(c2cccc(C)c2C)CC1)CC3 | 0
5 | COc1ccc(C)cc1-n1c(N)c(C#N)c(C#N)c1-c1ccc(OC)c(OC)c1OC | 4
6 | Cc1ccc(NCc2nnc(SCC(=O)NCc3ccco3)n2CC2CCCO2)cc1Cl (stereo not given) | 3
7 | CCn1c(C(=O)N2CCC(C(=O)NCc3ccc4c(c3)OCO4)CC2)cc2sccc21 | 0
8 | COC(=O)c1sc(S(=O)(=O)NCc2cccs2)c(C(=O)OC)c1C | 0
9 | CC(C(=O)N1c2ccc(F)cc2CCC1C)N1C(=O)c2ccccc2C1=O (stereo not given) | 5
10 | CC(NC(=O)C1CCCN(S(=O)(=O)c2cccs2)C1)c1ccccc1 (stereo not given) | 0
11 | Cc1cccc(Nc2ccccc2C(=O)O)c1C | 4
12 | CCn1cc(C(=O)O)c(=O)c2ccc(C)nc21 | 0
13 | Cc1cc(-c2ccccc2)nc(SCc2ccc(C(=O)O)o2)n1 | 0
14 | O=C(C1CCC(N2C(=O)C3CC=CCC3C2=O)CC1)N1CCCCC1 (stereo not given) | 1
15 | COc1cc(NC(=O)c2ccc(COCC(F)(F)F)o2)cc(OC)c1OC | 7
16 | O=C(Nc1ccccc1C(=O)NCC1CCCO1)c1ccco1 (stereo not given) | 1
17 | COc1ccc2cc(C(=O)NCc3ccco3)c(=Nc3ccc(C(=O)O)cc3)oc2c1 | 0
18 | CC(C)(C)n1nnnc1CN1CCC(NC(=O)NC2CCCCC2)CC1 | 0
19 | CCOC(=O)c1c(COC(=O)c2ccco2)nc2ccccc2[n+]1[O-] | 0
20 | C=CCNS(=O)(=O)c1ccc2nsnc2c1 | 0

Row | Structure (SMILES) | inhibition [%]
21 | COc1ccc(-c2cc(C(=O)Nc3ccc(C)cc3)no2)cc1 | 0
22 | Cc1ccccc1NC(=O)CSc1nc(N)c(C#N)c(-c2cccs2)c1C#N | 0
23 | CCCCn1nnc(NC(=O)c2cc3ccccc3o2)n1 | 0
24 | CCCC(=O)Nc1c2c(nn1-c1ccc(OC)cc1)CS(=O)C2 (stereo not given) | 1
25 | CCn1c(=O)cc(OCC(=O)NCCCN2CC(C)CC(C)C2)c2ccccc21 (stereo not given) | 3
26 | CCCCOc1ccc(CC(=O)NO)cc1 | 9
27 | Cc1ccc(NC(=O)c2cc(-c3ccc(C)o3)nc3ccccc23)nc1 | 0
28 | COc1ccccc1N1CCN(C(=O)c2cc(C3CC3)on2)CC1 | 3
29 | CC(=O)Nc1ccc(S(=O)(=O)N2CCN(C(=O)CCC3CCCC3)CC2)cc1 | 0
30 | COCCCNC(=O)C1CCCN(C(=O)Nc2ccc(OC)cc2)C1 (stereo not given) | 2
31 | CCOC(=O)Nc1nnc(-c2ccccc2OC)s1 | 0
32 | CCCOC(=O)c1[nH]c2c(c1C)C(=O)CC(c1ccc(OC)c(OC)c1)C2 (stereo not given) | 0
33 | COc1ccccc1Nc1ccc(C(=O)NC2CCCCC2)cn1 | 0
34 | CCC(=O)N1C(=O)CCN(C(C)=O)c2ccccc21 | 0
35 | Cc1cccc(N2CCN(C(=O)Cn3nc(Cc4ccncc4)c4ccccc4c3=O)CC2)c1C | 4
36 | Cc1ccc(CN2C(=O)CCC2C(=O)NCC2CCCO2)cc1 (stereo not given) | 3
37 | O=C(c1ccc(CNS(=O)(=O)c2cccc(C(F)(F)F)c2)cc1)N1CCOCC1 | 0
38 | Cc1nnc2n(Cc3ccccc3)c(=O)c3c4c(sc3n12)COC(C(C)C)C4 (stereo not given) | 0
39 | COC(=O)c1cc(Br)c(=O)n(Cc2cccnc2)c1 | 9
40 | CC(=O)c1ccc(NC(=O)c2cc(CC(C)C)on2)cc1 | 0
